# Records with an inconclusive call do not appear. The source made the active and inactive calls. The calls were made as follows, unless noted: active = hit-call score of the fitted dose curve at least 0.9, where 1 is the maximum; inconclusive = response in the unintended direction; inactive = score below 0.9.
# Key:
# PGR (gene 5241) [1] = biological target: PGR (gene 5241) (UniProt P06401); assay: TOX21_PR_BLA_Followup_Antagonist_ratio: Tox21 HEK293 Progesterone Receptor (PR) Antagonism Beta-lactamase Follow-Up Assay, Ratio (AID 2283934)
# PGR (gene 5241), sequence (P06401 whole entry, looked up): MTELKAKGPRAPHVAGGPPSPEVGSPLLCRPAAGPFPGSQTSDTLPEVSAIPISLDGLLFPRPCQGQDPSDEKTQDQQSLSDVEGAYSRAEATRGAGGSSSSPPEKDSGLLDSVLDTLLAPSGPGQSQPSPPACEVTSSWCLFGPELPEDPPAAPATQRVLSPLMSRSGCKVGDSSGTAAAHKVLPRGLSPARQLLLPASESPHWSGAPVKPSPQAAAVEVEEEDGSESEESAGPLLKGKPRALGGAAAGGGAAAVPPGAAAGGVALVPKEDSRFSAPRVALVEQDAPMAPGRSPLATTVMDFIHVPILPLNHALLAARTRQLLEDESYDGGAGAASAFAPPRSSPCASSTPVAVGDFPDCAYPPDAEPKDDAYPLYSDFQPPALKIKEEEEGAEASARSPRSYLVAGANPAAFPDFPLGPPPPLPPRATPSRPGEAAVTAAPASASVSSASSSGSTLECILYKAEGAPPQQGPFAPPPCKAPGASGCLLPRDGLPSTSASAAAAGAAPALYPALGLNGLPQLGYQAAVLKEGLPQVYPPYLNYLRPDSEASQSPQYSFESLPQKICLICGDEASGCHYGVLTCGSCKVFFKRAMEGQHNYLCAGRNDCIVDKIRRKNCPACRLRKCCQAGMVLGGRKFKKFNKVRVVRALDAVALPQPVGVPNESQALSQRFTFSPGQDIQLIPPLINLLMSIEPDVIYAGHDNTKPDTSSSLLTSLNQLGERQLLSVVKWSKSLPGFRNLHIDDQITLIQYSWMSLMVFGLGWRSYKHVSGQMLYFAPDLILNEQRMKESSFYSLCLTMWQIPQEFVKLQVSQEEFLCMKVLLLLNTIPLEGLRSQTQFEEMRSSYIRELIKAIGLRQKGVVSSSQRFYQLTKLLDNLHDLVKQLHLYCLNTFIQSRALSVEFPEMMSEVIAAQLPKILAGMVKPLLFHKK
# In short: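 Readout is the blue/green (ch2/ch1) substrate cleavage ratio after 2 hours at room temperature, following 16 hr co-treatment of PR-bla HEK293T cells with compound and 1nM promegestone. Multiplexed CellTiter-Glo viability flags cytotoxicity; DMSO baseline.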
# [2] = TOX21_PR_BLA_Followup_Agonist_viability: Viability Assessment in the Tox21 HEK293 Progesterone Receptor (PR) Agonism Beta-lactamase Follow-Up Assay (AID 2283935);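 also: signal loss means lower viability so actives are cytotoxic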
# In short: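 Run multiplexed with the beta-lactamase FRET read, this endpoint measures ATP by CellTiter-Glo luminescence (30 min, room temperature). PR-UAS-bla HEK293T cells received compound 6 hr after plating and were then incubated 16 hr at 37C in 2% stripped serum.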
# [3] = TOX21_PR_BLA_Followup_Antagonist_viability: Viability Assessment in the Tox21 HEK293 Progesterone Receptor (PR) Antagonism Beta-lactamase Follow-Up Assay (AID 2283936);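 also: cells exposed to compound with R5020 agonist for 16 h; hits lower the luminescence signal meaning cytotoxicity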
# Method: TOX21_PR_BLA_Followup is a secondary assay for specificity for the TOX21_PR_BLA_Agonist assay. To differentiate true PR agonists from cytotoxic substances, this follow up assay is multiplexed with a cell viability assay. The compounds were also tested for auto fluorescence that may interfere with the biological target readout resulting in potential false positives and/or negatives. To identify the compounds that stimulate PR signaling, a PR-UAS-bla GripTite cell line i.e. PR-UAS-bla HEK293T (Invitrogen, Carlsbad, CA, USA) containing a beta-lactamase reporter gene under the control of an UAS response element was used to screen Tox21 10K compound library. The cytotoxicity of the Tox21 compound library against the PR-bla cell line was tested in parallel by measuring the cell viability using CellTiter-Glo assay in the same wells. TOX21_PR_BLA_Followup_Antagonist_viability is a component of the TOX21_PR_BLA_Followup_Antagonist assay. This component measures cell viability using the CellTiter-Glo Luciferase-coupled ATP quantitation.TOX21_PR_BLA_Followup_Antagonist_viability used a type of viability reporter where loss-of-signal activity can be used to understand changes in the cell viability. Furthermore, this assay endpoint can be referred to as a secondary readout, because this assay has produced multiple assay endpoints where this one serves a viability function. To generalize the intended target to other relatable targets, this assay endpoint is annotated to the cell cycle intended target family, where the subfamily is cytotoxicity.
# Assay Protocol: PR-UAS-bla HEK293T cells were dispensed at 3,000 cells/4 uL of assay medium containing 2% charcoal stripped FBS per well into black wall/clear-bottom 1536-well plates using a Multidrop Combi (ThermoFisher Scientific, Waltham, MA) dispenser. After the assay plates were incubated at a 37C and 5% CO2 for 4 hr, 23 nL of compounds dissolved in DMSO, positive controls or DMSO only was transferred to the assay plate by a Pintool station (Kalypsys, San Diego, CA), followed by addition of 1 uL of R5020 in assay medium using a Flying Reagent Dispenser (FRD, Aurora Discovery, San Diego, CA). The plates were incubated at 37C and 5% CO2 for 16 hr. Then 1 uL of LiveBLAzer B/G FRET substrate was added using a Flying Reagent Dispenser, the plates were incubated at room temperature for 2 hours, and fluorescence intensity was measured by an Envision plate reader (PerkinElmer, Shelton, CT). For cell viability readout that measures cytotoxicity, 4 uL/well of CellTiter-Glo reagent was added into the assay plates using a FRD. After 30 min incubation at room temperature, the luminescence intensity in the plates was measured using a ViewLux (PerkinElmer) plate reader.
# PGR (gene 5241) [4] = biological target: PGR (gene 5241) (UniProt P06401); assay: TOX21_PR_LUC_Followup_Antagonist: Tox21 HEK293 Progesterone Receptor (PR) Antagonism Luciferase Follow-Up Assay (AID 2283938);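 also: curve fitted upward as signal gain over DMSO baseline despite antagonist label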
# Text: TOX21_PR_LUC_Followup is a secondary assay for specificity for the TOX21_PR_BLA_Agonist assay. To differentiate true PR agonists from cytotoxic substances, this follow up assay is multiplexed with a cell viability assay.TOX21_PR_LUC_Followup_Antagonist is one of one assay component(s) measured or calculated from the TOX21_PR_LUC_Followup assay. It is designed to make measurements of luciferase induction, a form of inducible reporter, as detected with bioluminescence signals by CellTiter-Glo Luciferase-coupled ATP quantitation technologyData from the assay component TOX21_PR_LUC_Followup_Antagonist was analyzed into 1 assay endpoint. This assay endpoint, TOX21_PR_LUC_Followup_Antagonist, was analyzed in the positive analysis fitting direction relative to DMSO as the negative control and baseline of activity. Using a type of inducible reporter, gain-of-signal activity can be used to understand changes in the reporter gene as they relate to the gene NR3C3. Furthermore, this assay endpoint can be referred to as a primary readout, because the performed assay has only produced 1 assay endpoint. To generalize the intended target to other relatable targets, this assay endpoint is annotated to the nuclear receptor target family, where the subfamily is steroidal.
# Quality Control Precautions: Maintain cells below 85-90% confluence in culture medium. For assay purpose, the cells should be cultured in assay medium with 10% charcoal stripped FBS for 5 days with alternate day medium changed to fresh medium. Especially while in assay culture, the cells should not reach more than 85% confluence as they would become harder to detach if they reach over confluence.Assay Protocol: HEK293-PR-A-luc cells were dispensed at 3,000 cells/5 uL/well of culture medium into white wall/solid-bottom 1536-well plates using a Multidrop Combi (ThermoFisher Scientific, Waltham, MA) dispenser. After the assay plates were incubated at 37C and […] for 5 h, 23 nL of compounds dissolved in DMSO, positive controls or DMSO only was transferred to the assay plate by a Pintool station (Kalypsys, San Diego, CA). The plates were incubated at 37C and […] for 16 h. Then 4 uL of ONE-Glo reagent (Promega, Madison, WI) was added to each plate using a BioRAPTR Flying Reagent Dispenser (FRD) workstation (Beckman Coulter, Indianapolis, IN, USA) and luminescence was quantified on a ViewLux (PerkinElmer, Shelton, CT) plate reader after 30 min incubation at room temperature.
# [5] = TOX21_PR_LUC_Followup_Agonist_viability: Viability Assessment in the Tox21 HEK293 Progesterone Receptor (PR) Agonism Luciferase Follow-Up Assay (AID 2283941);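 also: loss of signal means cytotoxicity so actives lower viability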
# In short: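 Cytotoxicity counter-readout in the PR-A luciferase reporter line HEK293, with 16 h compound exposure at 37C after cells were cultured in charcoal-stripped serum. Cellular ATP quantified by CellTiter-Glo luminescence.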
# PGR (gene 5241) [6] = biological target: PGR (gene 5241) (UniProt P06401); assay: TOX21_PR_LUC_Followup_Agonist: Tox21 HEK293 Progesterone Receptor (PR) Agonism Luciferase Follow-Up Assay (AID 2283937; active = hit-call score of the fitted dose curve at least 0.9, where 1 is the maximum; inactive = score below 0.9)
# In short: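 Agonism scored as luciferase induction over DMSO, read by ONE-Glo after 30 min at RT. Compounds were incubated 16 h at 37C on HEK293-PR-A-luc cells (3,000/well, pre-plated 5 h) previously grown 5 days in charcoal-stripped serum.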
# THRA (gene 7067) = THRA (gene 7067) (UniProt P10827); assay: TOX21_TRA_COA_Agonist_Followup_ratio: Tox21 Thyroid Hormone Receptor alpha Agonism through Coactivator Recruitment Follow-Up Assay, Ratio (AID 2283948; active = hit-call score of the fitted dose curve at least 0.9, where 1 is the maximum; inactive = score below 0.9)
# THRA (gene 7067), sequence (P10827 whole entry, looked up, the tested form may be a part): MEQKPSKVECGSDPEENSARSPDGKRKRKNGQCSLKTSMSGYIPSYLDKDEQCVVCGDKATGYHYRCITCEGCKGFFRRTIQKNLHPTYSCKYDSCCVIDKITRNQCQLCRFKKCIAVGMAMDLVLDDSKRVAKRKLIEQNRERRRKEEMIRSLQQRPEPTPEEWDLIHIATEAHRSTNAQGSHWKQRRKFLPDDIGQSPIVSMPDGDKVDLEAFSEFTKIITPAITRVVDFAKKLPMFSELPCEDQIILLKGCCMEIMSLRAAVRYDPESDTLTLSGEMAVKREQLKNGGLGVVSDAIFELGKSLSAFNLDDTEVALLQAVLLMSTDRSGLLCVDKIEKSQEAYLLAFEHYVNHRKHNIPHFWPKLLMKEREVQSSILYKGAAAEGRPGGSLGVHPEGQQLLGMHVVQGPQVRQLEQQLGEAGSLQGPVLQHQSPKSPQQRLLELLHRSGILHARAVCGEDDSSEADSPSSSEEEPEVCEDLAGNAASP
# In short: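 GST-TRa LBD 2.5 nM + 0.10% BSA + cpd; add fluorescein-SRC-2 200 nM, Tb-anti-GST 2 nM. TR-FRET ex 340, em 520/495 ratio. Norm: DMSO 0%, T3 100%; gain-of-signal fit.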
# THRB (gene 7068) = THRB (gene 7068) (UniProt P10828); assay: TOX21_TRB_BLA_Agonist_Followup_ratio: Tox21 Thyroid Hormone Receptor beta Agonism Beta-lactamase (BLA) Follow-Up Assay, Ratio (AID 2283954)
# THRB (gene 7068), sequence (P10828 whole entry, looked up, the tested form may be a part): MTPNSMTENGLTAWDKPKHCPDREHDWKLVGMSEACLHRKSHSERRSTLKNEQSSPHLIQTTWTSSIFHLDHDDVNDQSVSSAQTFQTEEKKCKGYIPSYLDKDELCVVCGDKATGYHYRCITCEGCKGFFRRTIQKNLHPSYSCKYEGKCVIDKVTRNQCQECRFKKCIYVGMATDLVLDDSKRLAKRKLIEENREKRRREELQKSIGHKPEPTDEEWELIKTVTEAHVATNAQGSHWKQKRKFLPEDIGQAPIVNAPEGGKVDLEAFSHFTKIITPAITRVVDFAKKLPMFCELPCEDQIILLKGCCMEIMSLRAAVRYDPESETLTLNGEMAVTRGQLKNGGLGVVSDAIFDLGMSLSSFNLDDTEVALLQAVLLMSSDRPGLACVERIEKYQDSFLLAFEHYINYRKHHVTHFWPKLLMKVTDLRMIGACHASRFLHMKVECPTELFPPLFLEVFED
# Text: The GeneBLAzer TRb-UAS-bla HEK293T assay kit for human TRb (ThermoFisherScientific Catalog No. K1684) was used as a secondary assay for specificity (TRb-bla). This assay contained the ligand-binding domain (LBD) of the human TRb fused to the DNA-binding domain of GAL4 stably integrated in the GeneBLAzer UAS-bla HEK293Tcell line. The reporter gene, b-lactamase, is under the transcriptional control of a UAS that binds the GAL4 DNA-binding domain. A cell viability assay was run in parallel for these cells as well using the CellTiter-Glo viability assay kit.TOX21_TRB_BLA_Agonist_Followup_ratio is an assay readout measuring reporter gene via receptor activity and designed using inducible reporter (beta lactamase induction) detected with GAL4 b-lactamase reporter gene. The signal is derived from the ratio of cleaved (ch2) to uncleaved (ch1) reporter gene substrate used as the measure of target activity.Data from the assay component TOX21_TRB_BLA_Agonist_Followup_ratio was analyzed into 1 assay endpoint. This assay endpoint, TOX21_TRB_BLA_Agonist_Followup_ratio, was analyzed in the positive analysis fitting direction relative to DMSO as the negative control and baseline of activity. […] Furthermore, this assay endpoint can be referred to as a primary readout, because this assay has produced multiple assay endpoints and this ratio serves a reporter gene function to understand target activity. […]
# [7] = TOX21_TRB_BLA_Agonist_Followup_viability: Viability Assessment in the Tox21 Thyroid Hormone Receptor beta Agonism Beta-lactamase (BLA) Follow-Up Assay (AID 2283956)
# In short: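 Viability was read as CellTiter-Glo luminescence in the same wells as the TRb-bla agonist read-out. HEK293T GAL4-TRb LBD cells were treated for 18 h (37C, 5% CO2) at 11 concentrations in triplicate. Fits were bidirectional versus DMSO baseline.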
structure (smiles),measurement,setting,value
Clc1ccc(C2(Cn3cncn3)CC(Br)CO2)c(Cl)c1 (stereo not given),AC50,PGR (gene 5241) [1],37.7 µM (active)
same,outcome,[2],inactive
same,outcome,[3],inactive
same,AC50,PGR (gene 5241) [4],46.1 µM (active)
same,outcome,[5],inactive
C[C@H]1CCCC(=O)CCC/C=C/c2cc(O)cc(O)c2C(=O)O1,AC50,PGR (gene 5241) [1],14.4 µM (active)
same,outcome,[2],inactive
same,outcome,[3],inactive
same,outcome,PGR (gene 5241) [6],inactive
same,outcome,PGR (gene 5241) [4],inactive
same,outcome,[5],inactive
C=C(C)C(=O)[O][Sn]([CH2]CCC)([CH2]CCC)[CH2]CCC,outcome,THRA (gene 7067),inactive
same,AC50,THRB (gene 7068),68.3 µM (active)
same,AC50,[7],7.08 µM (active)
CC(C)(OO)c1ccccc1,outcome,THRA (gene 7067),inactive
same,outcome,[7],inactive
Oc1ccc(-c2ccccc2)cc1,AC50,PGR (gene 5241) [1],29.5 µM (active)
same,outcome,[2],inactive
same,outcome,[3],inactive
same,AC50,PGR (gene 5241) [4],33 µM (active)
C[C@]12CC[C@H](O)CC1=CC[C@@H]1[C@@H]2CC[C@]2(C)C(=O)CC[C@@H]12,AC50,PGR (gene 5241) [1],16.1 µM (active)
same,outcome,[2],inactive
same,outcome,[3],inactive
same,outcome,PGR (gene 5241) [4],inactive
same,outcome,[5],inactive
CC12CC1(C)C(=O)N(c1cc(Cl)cc(Cl)c1)C2=O (stereo not given),outcome,PGR (gene 5241) [1],inactive
same,outcome,[2],inactive
same,outcome,PGR (gene 5241) [6],inactive
same,outcome,PGR (gene 5241) [4],inactive
same,outcome,[5],inactive

# From PubChem BioAssay (EPA / NIEHS)
